Source: PubChem BioAssay

Key:
[1] = system: Human papillomavirus type 1a protein E7 (residues 44-93); test: HPV1a E7 fragment binders on microarrays, primary screen, biochemical, small-molecule microarray, residues 44-93, 635 nm fluorescence (AID 1108); conditions: small-molecule microarray binding, fluorescence 635 nm; higher = more signal;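 also: E7 fragment applied at 1 µg/mL in TBST for 1 h at 4 C; score combines spot fluorescence with its signal to noise ratio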
[2] = modulators of HCV replicon luciferase signal, primary screen, HCV replication inhibitor project, Huh7 cells, luciferase reporter (AID 1109); conditions: 48 h, higher = more signal;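 also: huh7 hepatoma cells harbouring a luciferase neomycin HCV replicon reporter; luciferase luminescence as measure of HCV replicon replication; test concentration not given here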
[3] = biological target: Left-right determination factor 2 (Homo sapiens) (UniProt O00292); test: LEFTY2 binders on small-molecule microarrays, primary screen, biochemical, small-molecule microarray, 635 nm fluorescence scan (AID 1110); conditions: LEFTY2 binding, higher = more signal
[4] = biological target: Calmodulin-1 (Homo sapiens) (UniProt P0DP23); test: CALM1 binders on microarrays, EGTA buffer, profiling panel, biochemical, small-molecule microarray, Cy5-labelled CALM1 (AID 1111); conditions: Cy5-CALM1 binding fluorescence, higher = more signal;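 also: labelled calmodulin applied in Tris saline Tween buffer holding calcium plus EGTA and DTT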
[5] = biological target: Calmodulin-1 (Homo sapiens) (UniProt P0DP23); test: calcium-bound CALM1 binders on microarrays, profiling panel, artefact control for SMM control-protein annotation, biochemical, small-molecule microarray, Cy5-labelled CALM1, plus calcium (AID 1112); conditions: Cy5-CALM1 binding fluorescence, higher = more signal;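 also: score merges spot fluorescence with signal to noise from triplicate slides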
[6] = small-molecule microarray binders of probe aWnt5a, primary screen, biochemical, biotinylated probe, 635/667 nm fluorescence (AID 1113); conditions: higher = more signal;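 also: score merges 667 nm fluorescence intensity with signal-to-noise per printed feature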
[7] = small-molecule microarray binders of probe aShh, primary screen, biochemical, biotinylated probe, 635/667 nm fluorescence (AID 1114); conditions: higher = more signal;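 also: probe is biotin-labelled aShh protein from a stem cell growth factor screen; measures binding of labelled protein to compounds printed on the slide; score merges feature fluorescence at 667 nm with signal-to-noise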
[8] = small-molecule microarray binders of probe aNog, primary screen, biochemical, biotinylated probe, 635/667 nm fluorescence (AID 1115); conditions: higher = more signal;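 also: probe is biotinylated aNog protein used at 0.15 µg/mL for 1 h at 4 C; z-score combines 667 nm fluorescence of each spot with its signal to noise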
[9] = biological target: Torsin-1A-interacting protein 1 (Homo sapiens) (UniProt Q5JTV8); test: LAP1 binders from COS7 cell lysate, primary screen, small-molecule microarray, 635/667 nm fluorescence (AID 1116); conditions: COS7-hLAP1 lysate binding, 635 nm fluorescence, higher = more signal
[10] = biological target: Alpha-bungarotoxin (Bungarus multicinctus) (UniProt P60615); test: alpha-bungarotoxin binders on microarray, profiling panel, artefact control for SMM control protein annotation, biochemical, small-molecule microarray, Alexa647 label, 635/667 nm fluorescence (AID 1117); conditions: alpha-BTX-A647 binding fluorescence, higher = more signal
Sequence of Alpha-bungarotoxin (Bungarus multicinctus) (P60615 whole entry, looked up): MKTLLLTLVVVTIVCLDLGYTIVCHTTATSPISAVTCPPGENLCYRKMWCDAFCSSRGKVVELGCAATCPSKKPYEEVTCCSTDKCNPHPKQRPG

Sequence of Left-right determination factor 2 (Homo sapiens) (O00292 whole entry, looked up): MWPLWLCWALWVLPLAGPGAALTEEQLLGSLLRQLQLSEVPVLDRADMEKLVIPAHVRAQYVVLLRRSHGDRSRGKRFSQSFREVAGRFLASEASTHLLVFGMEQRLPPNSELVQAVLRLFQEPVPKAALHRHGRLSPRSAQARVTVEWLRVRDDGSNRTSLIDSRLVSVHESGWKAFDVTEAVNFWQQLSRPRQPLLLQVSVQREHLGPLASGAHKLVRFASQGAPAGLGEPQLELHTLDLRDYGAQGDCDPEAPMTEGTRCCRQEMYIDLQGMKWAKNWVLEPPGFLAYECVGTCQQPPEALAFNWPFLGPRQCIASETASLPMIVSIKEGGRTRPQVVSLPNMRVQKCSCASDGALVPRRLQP
Sequence of Torsin-1A-interacting protein 1 (Homo sapiens) (Q5JTV8 whole entry, looked up): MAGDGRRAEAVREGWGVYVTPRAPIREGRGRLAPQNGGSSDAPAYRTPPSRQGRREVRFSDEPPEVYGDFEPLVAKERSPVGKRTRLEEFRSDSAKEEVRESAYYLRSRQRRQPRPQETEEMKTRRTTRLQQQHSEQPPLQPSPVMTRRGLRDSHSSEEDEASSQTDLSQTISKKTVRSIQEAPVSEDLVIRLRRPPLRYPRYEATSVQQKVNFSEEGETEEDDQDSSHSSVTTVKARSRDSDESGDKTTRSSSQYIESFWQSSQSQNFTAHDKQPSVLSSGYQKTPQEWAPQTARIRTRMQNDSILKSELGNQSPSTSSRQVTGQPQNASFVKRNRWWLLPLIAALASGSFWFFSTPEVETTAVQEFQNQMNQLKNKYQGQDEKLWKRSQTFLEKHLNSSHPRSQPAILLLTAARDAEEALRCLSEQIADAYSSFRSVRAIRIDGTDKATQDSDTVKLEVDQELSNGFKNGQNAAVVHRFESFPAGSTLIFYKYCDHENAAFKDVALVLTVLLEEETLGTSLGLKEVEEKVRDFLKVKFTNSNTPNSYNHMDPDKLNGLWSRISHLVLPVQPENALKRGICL

Row | SMILES | composite z-score [1] | z-score [2] | composite z-score [3] | composite z-score [4] | composite z-score [5] | composite z-score [6] | composite z-score [7] | composite z-score [8] | composite z-score [9] | composite z-score [10]
1 | O=C1c2ccccc2[C@](Cc2ccccc2I)(C(=O)NC2CC2)[C@H](c2ccc(CO)cc2)N1Cc1ccccc1 | 0.742 | -0.701 | -0.346 | 0.438 | 0.0099 | -0.101 | 0.234 | 0.099 | 0.711 | 0.832
2 | C=CCNC(=O)[C@@H]1[C@H]2C(=O)O[C@H](c3ccccc3)[C@H](c3ccccc3)N2[C@H](c2ccccc2OCCO)[C@@]12C(=O)N(C(=O)OCCOC)c1ccc(C#CCNC(N)=O)cc12 | 1.36 | -1.19 | 0.213 | 1.58 | 0.27 | -0.0196 | -0.739 | 0.658 | 0.96 | 1.76
3 | COc1ccc([C@H]2C[C@H]3C(Br)=C[C@@H]2C(=O)[C@]32CO2)cc1 | -0.693 | -2.46 | 0.446 | -0.0833 | -0.798 | 0.0136 | -0.138 | -0.158 | 0.252 | 0.29
4 | COc1ccc(CCN2C(=O)[C@@]3(Cc4ccccc42)c2ccccc2C(=O)N(Cc2ccccc2C(F)(F)F)[C@H]3c2ccc(CO)cc2)cc1 | 0.291 | -0.961 | 0.0259 | 0.238 | -0.839 | -0.158 | 0.0796 | -0.258 | 0.0645 | 0.88
5 | COCCOC(=O)N1C(=O)[C@@]2(c3cc(C#CC4=CCCCC4)ccc31)[C@H](c1ccc(O)cc1)N1[C@H](c3ccccc3)[C@H](c3ccccc3)OC(=O)[C@H]1[C@@H]2C(N)=O | 1.19 | -0.696 | 0.63 | 0.624 | 0.0442 | -0.0165 | 0.157 | -0.564 | 0.745 | 1.04
6 | CCOC(=O)C[C@H]1[C@H](OC(=O)c2cc3ccccc3oc2=O)[C@@H](NC(=O)C2CCCCC2)c2cc(OCCCO)ccc2N1C(=O)c1ccccc1 | 0.992 | -0.947 | 0.493 | -0.105 | -0.236 | -0.0405 | -0.138 | -0.266 | 0.294 | -0.0403
7 | CCOC(=O)C=Cc1cc([N+](=O)[O-])ccc1O | 0.0311 | -1.47 | -0.609 | -0.211 | -0.5 | -0.124 | 0.173 | -0.377 | 0.106 | -0.234
8 | C=CCN1C(=O)[C@]2(O[C@H](CCO)[C@@H]([Si](C)(C)c3ccc(OC)cc3)[C@@H]2C)c2cc(N3C(=O)c4cccc5cccc3c45)ccc21 | 1.17 | -5.11 | 0.164 | 0.719 | 0.124 | -0.159 | 0.0639 | -0.338 | 0.374 | 0.3
